According to PubChem BioAssay (NCI):
Compounds without any hit were thinned out: in the full panel of roughly 79,000, 15% have a hit. Calls of active or inactive are those of the source. No stated cut-off is given here; in the data, active means growth inhibition above about 70%; inactive means the rest.

How the values were obtained:
[1] = NCI Yeast Anticancer Drug Screen. Data for the rad50 strain (AID 155);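 further: 0% = growth of vehicle-only cultures of the same strain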; conditions: S. cerevisiae rad50 strain growth inhibition, stronger effect = higher value
How it was run: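 Cells are treated with compound, grown, and their growth is then scored against vehicle-only cultures of the same repair-deficient yeast strain.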

[2] = NCI Yeast Anticancer Drug Screen. Data for the sgs1 mgt1 strain (AID 161);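 further: 0% = growth of cultures given vehicle only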; conditions: S. cerevisiae sgs1 mgt1 strain, stronger effect = higher value
How it was run: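 Read-out: growth inhibition vs vehicle controls. Cells: mutant yeast strain deficient in DNA damage repair.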

[3] = NCI Yeast Anticancer Drug Screen. Data for the cln2 rad14 strain (AID 165);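 further: 0% = growth equal to vehicle treated cultures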; conditions: S. cerevisiae cln2 rad14 strain, stronger effect = higher value
How it was run: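 cln2 rad14 yeast strain; compound exposure; growth inhibition read vs vehicle controls.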

[4] = NCI Yeast Anticancer Drug Screen. Data for the bub3 strain (AID 167); conditions: S. cerevisiae bub3 mutant strain, stronger effect = higher value
How it was run: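 Part of a panel of yeast mutants defective in DNA damage repair or cell cycle regulation. Each strain is grown with compound, and inhibition is calculated relative to solvent-treated cultures.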

[5] = NCI Yeast Anticancer Drug Screen. Data for the mlh1 rad18 strain (AID 175); conditions: S. cerevisiae mlh1 rad18 strain growth inhibition, stronger effect = higher value
How it was run: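 Yeast w/ defined DNA-repair lesions; compound exposure; growth vs vehicle controls → % inhibition.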

[6] = NCI Yeast Anticancer Drug Screen. Data for the mec2-1 strain (AID 157); conditions: S. cerevisiae mec2-1 strain, stronger effect = higher value
How it was run: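 Yeast mec2-1 mutant treated with compound. Readout: growth inhibition vs vehicle controls.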

[7] = at 5.0 µM (retest, dose inferred, filed as 0.5)
[8] = at 50.0 µM (retest, dose inferred, filed as 5.0)

Measured: growth inhibition

COc1ccc2nc3c4c(nccc4c2c1)-c1ncccc1C3=O
active: [1]; [7] 93% | [1]; [8] 97% | [1]; at 50.0 µM 89.2% | [2]; [8] 97% | [2]; at 50.0 µM 90.8% | [3]; [8] 97% | [3]; at 50.0 µM 90.6% | [4]; [8] 96% | [4]; at 50.0 µM 89.5% | [5]; [7] 93% | [5]; [8] 97%
inactive: [2]; [7] 43% | [3]; [7] 61% | [4]; [7] 58% | [5]; at 50.0 µM -43%

O=C1C=CC(=O)N1c1ccccc1
active: [1]; [7] 95% | [1]; [8] 98% | [1]; at 50.0 µM 99.3% | [2]; [7] 94% | [2]; [8] 99% | [2]; at 50.0 µM 99.4% | [3]; [7] 94% | [3]; [8] 99% | [3]; at 50.0 µM 99% | [4]; [7] 99% | [4]; [8] 99% | [4]; at 50.0 µM 99.2% | [5]; [7] 90% | [5]; [8] 99% | [5]; at 50.0 µM 99.2%

C/C(=N\NC(=S)N1CCC1)c1ccccn1
active: [1]; [7] 91% | [1]; [8] 96% | [6]; [7] 88% | [6]; [8] 98% | [2]; [7] 92% | [2]; [8] 99% | [2]; at 50.0 µM 87.8% | [3]; [7] 93% | [3]; [8] 96% | [3]; at 50.0 µM 87% | [4]; [7] 94% | [4]; [8] 98% | [4]; at 50.0 µM 87.5% | [5]; [7] 93% | [5]; [8] 96%

O=C(c1ccc(O)c(Br)c1)c1ccc(O)c(Br)c1
active: [1]; [8] 99% | [6]; [7] 76% | [6]; [8] 99% | [6]; at 50.0 µM 76% | [3]; [7] 83% | [3]; [8] 99% | [4]; [7] 83% | [4]; [8] 99% | [4]; at 50.0 µM 82.7% | [5]; [7] 76% | [5]; [8] 99% | [5]; at 50.0 µM 88%
inactive: [1]; [7] 43% | [1]; at 50.0 µM 28.7% | [3]; at 50.0 µM 43.5%

C(CCc1nn[nH]n1)CCC1CCCCC1
inactive: [1]; [7] 13% | [6]; [7] 10% | [2]; [7] 11% | [3]; [7] 19% | [4]; [7] 11% | [5]; [7] -16%
active: [1]; [8] 98% | [6]; [8] 98% | [2]; [8] 95% | [3]; [8] 97% | [4]; [8] 98% | [5]; [8] 97%

O=C(c1ccccc1)c1cc2ccccc2oc1=O
active: [1]; [8] 71% | [5]; [8] 81% | [5]; at 50.0 µM 79%
inactive: [1]; [7] 1% | [1]; at 50.0 µM 63.1% | [6]; [7] 5% | [6]; [8] 35% | [6]; at 50.0 µM 13.3% | [3]; [7] 4% | [3]; [8] 52% | [3]; at 50.0 µM 37.8% | [4]; [7] -6% | [4]; [8] 61% | [4]; at 50.0 µM 10.8% | [5]; [7] 9%

N#Cc1ccc(Br)cc1[N+](=O)[O-]
active: [1]; at 50.0 µM 91.2% | [6]; at 50.0 µM 93.2% | [2]; [7] 74% | [2]; [8] 100% | [3]; [7] 90% | [3]; [8] 100% | [5]; at 50.0 µM 92%
inactive: [1]; [7] 45% | [1]; [8] 64% | [6]; [7] 41% | [6]; [8] 63% | [5]; [7] 33% | [5]; [8] 61%

O=C(O)c1cccc2cccc(-c3c4ccc(=O)c(O)c-4oc4c(O)c(O)ccc34)c12
inactive: [3]; [7] 62%
active: [1]; [7] 86% | [1]; [8] 96% | [1]; at 50.0 µM 87% | [2]; [7] 93% | [2]; [8] 98% | [2]; at 50.0 µM 90% | [3]; [8] 97% | [3]; at 50.0 µM 89% | [4]; [7] 93% | [4]; [8] 97% | [4]; at 50.0 µM 87.5% | [5]; [7] 96% | [5]; [8] 95% | [5]; at 50.0 µM 85.7%

CC(=O)Oc1c(Br)cc(Br)cc1C(OC(C)=O)OC(C)=O
active: [1]; [8] 96% | [6]; [8] 87% | [2]; [8] 99% | [4]; [8] 99% | [5]; [8] 93%
inactive: [1]; [7] 20% | [6]; [7] 8% | [2]; [7] 19% | [3]; [7] 3% | [3]; [8] 52% | [4]; [7] 6% | [5]; [7] -5%

CC(C)(C)C(=O)CC(c1ccccc1)c1ccccc1
inactive: [1]; [7] 11% | [1]; [8] 20% | [6]; [7] -1% | [6]; [8] 3% | [2]; [7] 5% | [2]; [8] 30% | [3]; [7] 12% | [3]; [8] 0% | [4]; [7] 10% | [4]; [8] 22% | [5]; [7] -13% | [5]; [8] 9%

Cc1cc(C(=O)c2ccccc2Cl)ccc1O
active: [1]; [8] 98% | [6]; [8] 99% | [2]; [8] 98% | [3]; [8] 98% | [4]; [8] 99% | [5]; [8] 98%
inactive: [1]; [7] 10% | [6]; [7] -5% | [2]; [7] 3% | [3]; [7] -2% | [4]; [7] -3% | [5]; [7] 10%

S=c1[nH]c(=S)c2[nH]c(=S)[nH]c2[nH]1
inactive: [1]; [7] -1% | [1]; [8] 0% | [6]; [7] 2% | [6]; [8] 6% | [2]; [7] 5% | [2]; [8] 11% | [3]; [7] -13% | [3]; [8] -13% | [4]; [7] 6% | [4]; [8] 6% | [5]; [7] -23% | [5]; [8] -23%

CCCCC(CC)CNC(=O)CI (centres undefined)
inactive: [1]; [7] 11% | [1]; [8] 66% | [6]; [7] -2% | [6]; [8] 22% | [2]; [7] 6% | [3]; [7] 9% | [3]; [8] 6% | [4]; [7] 9% | [5]; [7] -13% | [5]; [8] 51%
active: [2]; [8] 73% | [4]; [8] 76%

C=CC(=O)OCCOCc1ccccc1
inactive: [1]; [7] 4% | [1]; [8] 29% | [6]; [7] -3% | [6]; [8] 12% | [2]; [7] -1% | [2]; [8] 27% | [3]; [7] -2% | [3]; [8] -12% | [4]; [7] 1% | [4]; [8] 12% | [5]; [7] -32% | [5]; [8] 18%

CC(O)C(=O)NCCc1ccccc1 (centres undefined)
inactive: [1]; [7] 8% | [1]; [8] 4% | [6]; [7] -3% | [6]; [8] -2% | [2]; [7] -1% | [2]; [8] 1% | [3]; [7] 2% | [3]; [8] 3% | [4]; [7] -1% | [4]; [8] -2% | [5]; [7] 4% | [5]; [8] 10%

COc1ccc(/C(C#N)=C/c2cccc(N)c2)cc1
inactive: [1]; [7] 6% | [1]; [8] 16% | [6]; [7] 3% | [6]; [8] 10% | [2]; [7] 1% | [2]; [8] 27% | [3]; [7] 2% | [3]; [8] 2% | [4]; [7] 13% | [4]; [8] 42% | [5]; [7] -30% | [5]; [8] 12%

S=c1sc2ccccc2n1CCNc1ccccc1
inactive: [1]; [7] 8% | [6]; [7] -3% | [2]; [7] 4% | [3]; [7] 7% | [3]; [8] 25% | [4]; [7] 6% | [5]; [7] -10% | [5]; [8] 64%
active: [1]; [8] 90% | [6]; [8] 73% | [2]; [8] 98% | [4]; [8] 92%

CC(C)(C)c1cc([N+](=O)[O-])c(O)c([N+](=O)[O-])c1
inactive: [1]; [7] 36% | [6]; [7] 11% | [6]; [8] 54% | [2]; [7] 15% | [3]; [7] 22% | [3]; [8] 46% | [4]; [7] 18% | [5]; [7] 2%
active: [1]; [8] 89% | [2]; [8] 74% | [4]; [8] 74% | [5]; [8] 81%

O=[N+]([O-])/C=C/c1cccs1
inactive: [6]; [7] 33% | [2]; [7] 69% | [3]; [7] 16% | [4]; [7] 48% | [5]; [7] 4%
active: [1]; [7] 95% | [1]; [8] 98% | [6]; [8] 99% | [2]; [8] 100% | [3]; [8] 99% | [4]; [8] 100% | [5]; [8] 98%

CC(C)c1cc([N+](=O)[O-])c(O)c([N+](=O)[O-])c1
inactive: [1]; [7] 46% | [6]; [7] 14% | [2]; [7] 13% | [3]; [7] 18% | [4]; [7] 29% | [5]; [7] 24%
active: [1]; [8] 92% | [6]; [8] 75% | [2]; [8] 78% | [3]; [8] 76% | [4]; [8] 89% | [5]; [8] 91%

COc1ccc(N=CC2CCCCC2=O)c([N+](=O)[O-])c1 (centres undefined)
active: [4]; [8] 86%
inactive: [1]; [7] 25% | [1]; [8] 69% | [6]; [7] 29% | [6]; [8] 42% | [2]; [7] -1% | [2]; [8] 12% | [3]; [7] 31% | [3]; [8] 56% | [4]; [7] 13% | [5]; [7] 53% | [5]; [8] 61%

COc1cccc(NC(=O)c2c(SC)n[nH]c2N)c1
active: [1]; [8] 99% | [6]; [8] 98% | [2]; [8] 99% | [3]; [8] 75% | [4]; [8] 99% | [5]; [8] 91%
inactive: [1]; [7] 26% | [6]; [7] 38% | [2]; [7] 35% | [3]; [7] 30% | [4]; [7] 43% | [5]; [7] 11%

NCCN1C(=O)CNC1=S
inactive: [1]; [7] -23% | [1]; [8] 30% | [6]; [7] -1% | [6]; [8] -4% | [2]; [7] 3% | [2]; [8] 3% | [3]; [7] 0% | [3]; [8] -3% | [4]; [7] -1% | [4]; [8] -5% | [5]; [7] 10% | [5]; [8] 17%

CCCCCCN(CCCCCC)CCCCCCCCCCCO
active: [1]; [8] 98% | [6]; [8] 98% | [2]; [8] 99% | [3]; [8] 98% | [4]; [8] 99% | [5]; [8] 94%
inactive: [1]; [7] 15% | [6]; [7] 7% | [2]; [7] 10% | [3]; [7] 12% | [4]; [7] 16% | [5]; [7] 11%

C=CCCCCCCCCC(=O)NN
active: [1]; [8] 92% | [6]; [8] 79% | [2]; [8] 92% | [3]; [8] 81% | [4]; [8] 85% | [5]; [8] 91%
inactive: [1]; [7] 18% | [6]; [7] -1% | [2]; [7] 15% | [3]; [7] -8% | [4]; [7] 0% | [5]; [7] -25%
